Assay outcomes from PubChem BioAssay.
LGR2 inh: inhibitors of bursicon-induced LGR2 CRE-luciferase signal, primary screen, cell-based, HEK293, CRE-luciferase reporter, bursicon stimulation; Drosophila bursicon receptor LGR2 (rickets); 380,000 tested, 0.35% active; bursicon-stimulated, 4 h; inhibition, % at 9.99 µM;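 active means drop in luminescence signal, shown as inhibition above about 50% in the replicate tests, limit read from the data, passing the limit was not always enough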;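 further: agonist challenge used bursicon conditioned medium at about half maximal strength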
LMP1 NFkB inh: EBV LMP1-driven NF-kappaB luciferase reporter inhibitors, primary screen, cell-based, luminescence, single point; LMP1-induced NF-kappaB luciferase reporter cells; 350,000 tested, 0.69% active; AID 504558, 2011; inhibition, % at 12.5 µM; in the data active means inhibition above about 41%;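 further: 0% = neutral control wells and 100% = reference inhibitor control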
TROY signal inh: inhibitors of TROY-driven NF-kB signaling, primary screen, Q293 LMP1-TROYcd cells, NF-kB luciferase, uHTS; inhibition, % at 10 µM; Q293 LMP1-TROYcd NF-kB luciferase reporter, 4 h; 360,000 tested, 0.98% active; AID 1347056, 2019;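 active means compounds whose plate-normalised and pattern-corrected inhibition of the luciferase reporter signal at the single screening dose is 50% or more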
EWS-Fli inh: EWS/Fli-driven NR0B1 reporter inhibitors, primary screen, A673 cells, NR0B1 luciferase, luminescence, MLPCN library | viability-normalised | inhibition, % at 12.6 µM | 350,000 tested, 0.67% active | AID 651661, 2012;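 active means mean inhibition of at least 50% after viability correction, with every replicate also passing that limit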;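 further: firefly luciferase signal divided by Alamar Blue viability fluorescence both relative to DMSO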
TWEAK Fn14 block: inhibitors of TWEAK-Fn14 signaling, primary screen, luciferase reporter cells, uHTS; AID 1159606, 2016; TWEAK-stimulated Fn14 reporter cells, luciferase luminescence, 8 h; 360,000 tested, 2% active; inhibition, % at 10 µM; in the data active means inhibition above about 50%
* marks the source's active call; other numbers are inactive results. Most compounds without a hit are left out; they make up all but 2.6% or so of the library.

For CN1CCN(C(=O)C[C@H]2C[C@H]3c4cc(NC(=O)NC5CCCC5)ccc4O[C@H]3[C@@H](CO)O2)CC1 the results were LGR2 inh -1.5 and EWS-Fli inh 0.9.
For CO[C@H]1CN(C)C(=O)c2ccc(NC(=O)C3CCCC3)cc2OC[C@H](C)N(C(=O)CC2CC2)C[C@H]1C the results were LGR2 inh -19.1 and EWS-Fli inh 3.0.
Screening COc1ccc2c3c(n(C)c2c1)[C@@H](CO)N(C(=O)NC(C)C)CC31CCN(CC2CCCCC2)CC1 returned LGR2 inh -0.1 and EWS-Fli inh 2.4.
Screening Cc1ccc(S(=O)(=O)N(C)C[C@@H]2Oc3c(NC(=O)NC(C)C)cccc3C(=O)N([C@@H](C)CO)C[C@@H]2C)cc1 returned LGR2 inh -6.4 and EWS-Fli inh -8.0.
Screening COc1ccc(CN(C)C[C@@H]2OCCCC[C@@H](C)Oc3ccc(NC(=O)Nc4cccc5ccccc45)cc3C(=O)N([C@@H](C)CO)C[C@@H]2C)cc1 returned LGR2 inh 0.6 and EWS-Fli inh -2.3.
Screening COc1cc(CCC(=O)Nc2ncc(C)s2)cc(OC)c1OC returned LGR2 inh 11.5, LMP1 NFkB inh -24.7, TROY signal inh -15.6, EWS-Fli inh -0.4 and TWEAK Fn14 block 6.0.
Screening Cn1nc(-c2ccc(N3CCOCC3)c(NS(=O)(=O)c3ccccc3)c2)c2ccccc2c1=O returned LGR2 inh 36.6, LMP1 NFkB inh 61.3*, TROY signal inh -27.3, EWS-Fli inh 9.0 and TWEAK Fn14 block 37.7.
`Cc1nnc(NC(=O)CSc2nnc(Cc3cccn3C)n2CCc2ccccc2)s1` gave LGR2 inh 0.8, LMP1 NFkB inh 65.8*, TROY signal inh 3.9, EWS-Fli inh -3.0 and TWEAK Fn14 block -8.8.
For COc1ccc(-c2csc3ncnc(N4CCN(c5cccc(Cl)c5)CC4)c23)cc1 the results were LMP1 NFkB inh 31.1, TROY signal inh 26.8 and TWEAK Fn14 block 29.4.
For Cc1ccc2nc(NC(=O)c3ccc(OCC4CCCO4)cc3)sc2c1 (configuration not stated) the results were LGR2 inh 4.8, LMP1 NFkB inh -2.6, TROY signal inh 37.4, EWS-Fli inh -12.2 and TWEAK Fn14 block 90.3*.
Screening CN(C)CC#Cc1ccc([C@H]2[C@@H](CO)N3CCCCN(C(=O)NC4CCCC4)C[C@@H]23)cc1 returned LGR2 inh 15.4 and EWS-Fli inh -8.9.
`Cn1cnc(S(=O)(=O)N[C@H]2CC[C@@H](CC(=O)Nc3ccccc3)O[C@@H]2CO)c1` gave LGR2 inh 14.0 and EWS-Fli inh -2.6.
For COc1ccccc1N1CCN(C(=O)c2[nH]c(C(F)(F)F)nc2-c2ccccc2)CC1 the results were LGR2 inh 8.1, TROY signal inh 14.7, EWS-Fli inh 71.8* and TWEAK Fn14 block 11.7.
For CCn1c(NC(=O)Nc2ccccc2OC)nc2ccccc21 the results were LMP1 NFkB inh 33.8 and TWEAK Fn14 block 62.3*.
Screening O=C(N/N=C\c1cn(-c2ccccc2)nc1-c1ccccc1)c1ccc(Br)o1 returned LMP1 NFkB inh -3.5, TROY signal inh 25.2 and TWEAK Fn14 block 54.7*.
CCOC(=O)c1cccc(NC(=O)c2cc3ccccc3o2)c1 was read as LGR2 inh -14.8, LMP1 NFkB inh -11.5, TROY signal inh -28.0, EWS-Fli inh 84.1* and TWEAK Fn14 block -33.6.
COC(=O)C1=CN(c2ccc3c(c2)OCO3)C(N)=C(C#N)C1c1ccc(-c2ccccc2)cc1 (configuration not stated) was read as LGR2 inh -23.2 and EWS-Fli inh 66.9*.
`CS(=O)(=O)Nc1ccc2c(c1)[C@H]1C[C@H](CC(=O)NCc3ccncc3)O[C@@H](CO)[C@H]1O2` gave LGR2 inh 10.2 and EWS-Fli inh -3.8.
For CC(=O)Nc1cc(-c2nn(C)c(=O)c3ccccc23)ccc1N1CCCCC1 the results were LMP1 NFkB inh 5.6, TROY signal inh -5.8 and TWEAK Fn14 block 6.0.
CC(C)c1onc(C(=O)N2CCN(c3ccccc3)CC2)c1[N+](=O)[O-] was read as LGR2 inh -3.4, LMP1 NFkB inh 2.3, TROY signal inh -4.2, EWS-Fli inh 5.9 and TWEAK Fn14 block 0.7.
For S=C(c1ccc2c(c1)OCO2)N1CCN(c2cccc(Cl)c2)CC1 the results were LGR2 inh 13.3, LMP1 NFkB inh 6.7, TROY signal inh 15.5, EWS-Fli inh 59.7* and TWEAK Fn14 block 28.8.
`O=C(N/N=C/c1cccc(F)c1)c1c(O)c2ccccc2[nH]c1=O` gave LGR2 inh -4.5, LMP1 NFkB inh 9.3, TROY signal inh 22.8 and TWEAK Fn14 block 58.0*.
For Cc1cc(C)cc(Nc2ncc3c(n2)CCCC3=O)c1 the results were LGR2 inh 36.9, LMP1 NFkB inh 26.9, TROY signal inh 16.4 and TWEAK Fn14 block 71.1*.
`O=C(NCC(O)CO)[C@]1(Cc2ccccc2)N=C(c2ccc(OCCCO)cc2)O[C@@H]1c1ccccc1` (some centres not stated) gave EWS-Fli inh 6.0.
For Cc1nn(-c2ccccc2)c(C)c1NC(=O)COc1ccc2ccccc2c1 the results were LGR2 inh 38.1, LMP1 NFkB inh 5.6, TROY signal inh 54.7*, EWS-Fli inh 11.9 and TWEAK Fn14 block 45.4.
CC1CCC(C(C)C)C(OC(=O)Cn2c(-c3ccc(F)cc3)[n+](C)c3ccccc32)C1 (configuration not stated) was read as LGR2 inh inconclusive, LMP1 NFkB inh 15.0, TROY signal inh 31.1, EWS-Fli inh 13.4 and TWEAK Fn14 block 44.6.
Screening O=S(=O)(c1ccc(Cl)cc1)c1cnc2ccccc2n1 returned LGR2 inh 30.0, LMP1 NFkB inh 7.5, TROY signal inh 12.6, EWS-Fli inh 6.3 and TWEAK Fn14 block 58.6*.
Screening COc1cc(C(c2sc3nc(C)nn3c2O)N2CCc3ccccc3C2)cc(OC)c1OC (configuration not stated) returned LGR2 inh -3.8, LMP1 NFkB inh 85.8*, TROY signal inh -1.1, EWS-Fli inh 8.1 and TWEAK Fn14 block -1.6.
For O=C(Nc1nc2ccc(S(=O)(=O)N3CCCC3)cc2s1)c1ccccn1 the results were LGR2 inh -51.9, LMP1 NFkB inh -1.2, TROY signal inh -58.0, EWS-Fli inh -4.0 and TWEAK Fn14 block -9.9.
`FC(F)(F)c1ccc(-c2nc3ccccc3s2)cc1` gave LGR2 inh -86.2, TROY signal inh 18.8, EWS-Fli inh -65.5 and TWEAK Fn14 block 23.0.
`CO[C@H]1CN(C)C(=O)c2cc(NC(=O)Nc3cccc(F)c3)ccc2OC[C@H](C)N(C(=O)Nc2c(C)noc2C)C[C@H]1C` gave LGR2 inh -15.7 and EWS-Fli inh -1.6.
O=C(/C=C/c1ccccc1)N1CCN(CC(O)COc2ccccc2)CC1 (configuration not stated) was read as LMP1 NFkB inh -1.4, TROY signal inh 53.9* and TWEAK Fn14 block 5.1.
